# Measurements from paper PMC10668032, “Altered binding affinity of SIX1-Q177R correlates with enhanced WNT5A and WNT pathway effector expression in Wilms tumor”.
# The full ranking holds about 33,000 sequences; the median of “e-score” is about -0.05, and the highest 2% start at about 0.38. Shown is part of a subset that was picked to be rich in the highest values.
# Biological target: T1, SIX1-Q177R homeodomain (human, UniProt Q15475 108-198, Q177R)
# T1 sequence: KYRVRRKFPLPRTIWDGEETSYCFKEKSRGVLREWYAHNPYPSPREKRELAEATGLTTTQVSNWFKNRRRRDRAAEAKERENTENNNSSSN
# Assay: universal protein binding microarray; Universal all-10-mer PBM (8x60K, AMADID 030236), 300 nM GST-tagged protein, Alexa Fluor 488 anti-GST; buffer, salt, pH and temperature not stated (as in Berger); high values mean tight binding
# Settings: protein: ivt; tags: N-terminal GST; dsDNA, one strand shown
# Method in brief: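 Homeodomains fused to GST were made by in vitro transcription/translation and measured by anti-GST western blot with a recombinant GST standard curve. At 300 nM final concentration, they were applied in duplicate to universal 'all 10-mer' protein binding microarrays (8×60K format).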
row,Sequence,binding signal [E-score]
1,CAACGACA,0.197 ± 0.0113
2,TACACTCA,0.402 ± 0.0151
3,AGTGGTGC,0.2454 ± 0.00132
4,CAGCCGAC,0.196 ± 0.0242
5,CACTACAA,0.236 ± 0.0147
6,AACCGTGT,0.3792 ± 0.0033
7,ATCGTGTC,0.413 ± 0.0104
8,GACCCCCC,0.248 ± 0.0557
9,CACTGTTA,0.255 ± 0.0243
10,AGGGGTAA,0.224 ± 0.0133
11,AGCACACT,0.163 ± 0.0222
12,CGCAAACA,0.181 ± 0.0196
13,GCGGTACA,0.305 ± 0.00496
14,GGGTTAAA,0.214 ± 0.0192
15,CACTCGGG,0.225 ± 0.016
16,ATAGTGTC,0.3846 ± 0.00175
17,CCGGGTAC,0.294 ± 0.0102
18,CACGCTGC,0.293 ± 0.00561
19,TACTGATA,0.192 ± 0.0304
20,GGGTGACA,0.302 ± 0.0147
21,GACCCGAC,0.193 ± 0.052
22,CCAGTGGG,0.224 ± 0.0185
23,AACTCACA,0.174 ± 0.0813

row,Sequence,binding signal [E-score]
1,ATCCCCCA,0.24 ± 0.0099
2,GATACACA,0.191 ± 0.024
3,CACGAAAG,0.16 ± 0.0281
4,CACCTTTA,0.223 ± 0.0267
5,GTGTCCCA,0.442 ± 0.019
6,ACACGCCA,0.381 ± 0.0176
7,ACACGAGA,0.352 ± 0.0163
8,GGGGTCTA,0.229 ± 0.0526
9,AGCACGCA,0.24 ± 0.0253
10,GTGTAACA,0.445 ± 0.00891
11,CCCGGTAC,0.22 ± 0.0152
12,ACCCTCCC,0.211 ± 0.0163
13,ACTAAAAC,0.168 ± 0.0313
14,GATGACAC,0.4656 ± 0.00203
15,ACACGACA,0.404 ± 0.00581
16,GCAGGGTA,0.162 ± 0.00253
17,CGAGTACG,0.19 ± 0.0193
18,CTACACCC,0.4824 ± 0.00332
19,ACTCGGAC,0.179 ± 0.0406
20,ACACACAG,0.269 ± 0.0266
21,GCACACGA,0.214 ± 0.0114
22,ACACGCTG,0.389 ± 0.00589
23,CACAGACA,0.155 ± 0.0227

row,Sequence,binding signal [E-score]
1,TAGTTACA,0.249 ± 0.0533
2,ACAACACA,0.232 ± 0.0598
3,AACACTCC,0.379 ± 0.0156
4,GAGACCCC,0.225 ± 0.0263
5,CCCCTCCA,0.195 ± 0.0175
6,CACTAGGC,0.221 ± 0.00293
7,GGGTTTTA,0.163 ± 0.0227
8,CGAATGAC,0.198 ± 0.0214
9,CACGACGG,0.182 ± 0.0214
10,ACCCCCAA,0.312 ± 0.0125
11,ACCCGATC,0.253 ± 0.057
12,AGTACACG,0.4259 ± 0.00113
13,ATAAGCAC,0.166 ± 0.0125
14,ACCCTAAG,0.1853 ± 0.00154
15,CTACACAG,0.161 ± 0.084
16,CCCACTCC,0.159 ± 0.0222
17,ACACCCCT,0.4748 ± 0.00334
18,AGGGAGTA,0.178 ± 0.0384
19,AAATGGTG,0.289 ± 0.00359
20,GCGTATAC,0.158 ± 0.00385
21,CGGACACG,0.373 ± 0.0179
22,CCATGGAA,0.156 ± 0.015
23,ACACGCGA,0.369 ± 0.00701

row,Sequence,binding signal [E-score]
1,CCGAACAC,0.4236 ± 0.00158
2,CTTACACA,0.231 ± 0.0061
3,AACCCCAA,0.205 ± 0.00313
4,TCCCGACA,0.155 ± 0.0127
5,AGTGTTAT,0.395 ± 0.041
6,GCACTACA,0.171 ± 0.00501
7,CACCGCTC,0.27 ± 0.013
8,CACAGCTA,0.177 ± 0.0139
9,GGTGTTTA,0.4563 ± 0.00286
10,CACACGCA,0.32 ± 0.022
11,CACTAGCC,0.177 ± 0.031
12,AGTGTGGG,0.192 ± 0.0212
13,CGTAGGTA,0.209 ± 0.00643
14,ATACACTC,0.369 ± 0.0201
15,GGTTACAC,0.4536 ± 0.000905
16,ATTAACCC,0.187 ± 0.00393
17,ACTTACCC,0.186 ± 0.0205
18,CACGAAAA,0.157 ± 0.0159
19,TACGTACA,0.18 ± 0.0207
20,CACCGGAC,0.315 ± 0.0498
21,ACACGAAT,0.31 ± 0.00916
